In the library only some 4.3% were active in any assay of this set; here they are far more common.
HGIII-sPLA2 inh: Inhibits HGIII-sPLA2 liposome hydrolysis, primary screen | Q9NZ20 | AID 743126 | 0.56% of 370,000 active | QFRET BODIPY PC-A2 liposome hydrolysis, fluorescence | inhibition, % at 12.2 µM;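 active = inhibition above mean plus 3 SD of compounds lying within the high and low control bounds, cut at about 19% in these data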;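 also: 0% = median of test compound wells and 100% = no enzyme DMSO wells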
Target sequence (Q9NZ20 whole entry, looked up): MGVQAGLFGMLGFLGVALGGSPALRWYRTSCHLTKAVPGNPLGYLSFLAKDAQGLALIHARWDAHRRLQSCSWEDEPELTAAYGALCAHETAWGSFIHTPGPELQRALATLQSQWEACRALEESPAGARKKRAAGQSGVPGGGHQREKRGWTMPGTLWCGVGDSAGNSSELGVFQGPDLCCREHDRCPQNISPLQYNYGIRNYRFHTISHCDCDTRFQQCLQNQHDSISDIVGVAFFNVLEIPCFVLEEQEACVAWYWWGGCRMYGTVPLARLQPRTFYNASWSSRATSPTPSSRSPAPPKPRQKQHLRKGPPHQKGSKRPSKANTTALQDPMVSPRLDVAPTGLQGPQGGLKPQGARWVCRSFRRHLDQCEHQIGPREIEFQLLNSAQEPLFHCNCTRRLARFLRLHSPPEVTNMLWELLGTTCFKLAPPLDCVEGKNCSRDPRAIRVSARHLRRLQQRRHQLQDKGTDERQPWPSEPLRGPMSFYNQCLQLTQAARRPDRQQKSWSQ
ADAM10 inh: inhibitors of human ADAM10. recombinant ADAM10, EDANS/DABCYL FRET peptide cleavage, 3 h. inhibition, % at 7 µM. 0.62% of 370,000 active. AID 720582;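 active = inhibition above a per-campaign cutoff equal to the mean of compounds falling between control-based bounds plus 3 SD, cut at about 20% in these data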;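 also: 0% = DMSO wells while the 100% control is not disclosed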
FAS TE block: inhibitors of human fatty acid synthase thioesterase domain; AID 602261; P49327; recombinant FAS-TE, OMFH fluorogenic substrate, fluorescence endpoint; inhibition, % at 15 µM; 0.67% of 360,000 active;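 active = compounds whose normalised, plate-corrected inhibition of enzyme fluorescence in the single-dose primary screen is 50% or more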;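 also: 0% = DMSO with enzyme and 100% = substrate without enzyme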
ADAM17 inh: inhibitors of human ADAM17 | P78536 | recombinant ADAM17, EDANS/DABCYL FRET peptide cleavage | inhibition, % at 6.95 µM | 0.83% of 370,000 active | AID 720648;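 active = inhibition above the mean of compounds lying between control limits plus 3 SD, set per campaign, cut at about 8.5% in these data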;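 also: 0% = DMSO-only wells as the low control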
GRIN3A LBD mod: NR3A (human) ligand-binding domain modulation; 2.5% of 340,000 active; NR3A LBD differential scanning fluorimetry, Tm shift; 0% = protein alone, 100% = glycine-bound protein; Tm shift relative to glycine control, % at 25 µM;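 active = melting temperature shift of at least 10% of the positive control shift, at one fixed dose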
ADAM10 ctr: inhibits human ADAM10 in ADAM17 exosite counter-screen. recombinant ADAM10, EDANS/DABCYL FRET peptide cleavage, 3 h. 47% of 2,900 active. inhibition, % at 6.95 µM. shares compounds with ADAM17 inh. AID 743256;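 active = mean inhibition over the triplicate runs exceeds the activity threshold set in the earlier primary screen, cut at about 20% in these data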;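 also: 0% = DMSO wells and 100% = marimastat wells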
ADAM17 confirm: confirmation of inhibitors of human ADAM17 | 65% of 2,900 active | inhibition, % at 6.95 µM | recombinant ADAM17, EDANS/DABCYL QFRET peptide cleavage | shares compounds with ADAM17 inh;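 active = mean inhibition across replicates above the hit cutoff set in the primary screen, cut at about 8.5% in these data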;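 also: 0% = DMSO wells and 100% = marimastat wells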
Active calls of the source: *; x = not tested or not shown.

SMILES | HGIII-sPLA2 inh | ADAM10 inh | FAS TE block | ADAM17 inh | GRIN3A LBD mod | ADAM10 ctr | ADAM17 confirm
CC1CC(C)CN(C(=O)COC(=O)COc2ccccc2C#N)C1 (configuration not stated) | 0 | 4 | -6 | 9.7* | 2 | 22* | 11*
CCOC(=O)C1=C(c2ccccc2)NC(=O)NC1c1cc(Br)c(O)c(OC)c1 (configuration not stated) | -4 | -1 | -3 | 10* | 2 | 13 | 3
O=C(CSc1nnc(COc2cccc3ccccc23)o1)N1c2ccccc2CCc2ccccc21 | -29 | 9 | 27 | 8.9* | 1 | 12 | 8
CC(=O)c1ccccc1OCC(O)CN1CCN(C(c2ccccc2)c2ccccc2)CC1 (configuration not stated) | -20 | 11 | 22 | 11* | -3 | 6 | 3
Cn1cnnc1SCC(=O)c1cccc([N+](=O)[O-])c1 | -26 | 10 | -1 | 8.7* | 1 | 2 | 3
CC(=O)c1cccc(NC(=O)CN(c2ccc(C)cc2)S(=O)(=O)c2cccc3nonc23)c1 | -29 | 23* | 13 | 12* | -6 | 25* | 15*
COC(=O)c1ccccc1NC(=S)NC(NC(=O)c1ccccc1[N+](=O)[O-])C(Cl)(Cl)Cl (configuration not stated) | 3 | -3 | 17 | -6 | -4 | x | x
CNC(=O)CC1C(=O)N(c2ccc(Cl)cc2)C(=S)N1CCc1ccc(OC)c(OC)c1 (configuration not stated) | -21 | 13 | -2 | 8.7* | -1 | 14 | 7
C=CC[C@@H](CC(=O)N[C@@H](CO)Cc1ccccc1)C(=O)N[C@H](COC(=O)[C@H](CC=C)CC(=O)OC(C)(C)C)Cc1c[nH]c2ccccc12 | -68 | 18 | 15 | 9.9* | -6 | 44* | 23*
S=C(NCCSCc1ccccc1Cl)Nc1ccccc1 | -11 | 4 | 18 | -1 | 7 | x | x
Clc1ccccc1Sc1cnc2ccccc2n1 | 15 | 1 | 15 | 8.8* | 0 | -6 | 0
O=S(=O)(N[C@@H]1CCCC[C@H]1N1CCOCC1)c1ccc(Cl)cc1 | -4 | 1 | x | -3 | x | x | x
COc1ccc(C(=O)NCCS(=O)(=O)NCc2ccccc2)cc1 | -2 | -2 | -6 | 1 | 0 | x | x
COC(=O)[C@]12C[C@H](CC(=O)NCC3CCCCC3)C(=O)N(CCc3ccc(OC)c(OC)c3)C1=C[C@H](C(C)(C)C)O[C@@H]2C | -9 | 7 | x | 9.7* | x | 19 | 11*
CC(=O)N1c2ccc(C)cc2Sc2c1ccc1ccccc21 | -17 | 18 | 25 | 12* | -6 | 16 | 9.0*
Cc1ccccc1NC(=O)Cc1nc(COC(=O)c2nc(Cl)ccc2Cl)cs1 | -44 | -6 | 7 | -2 | -3 | x | x
Cc1nn(-c2ccccc2)c2sc(C(=O)N3CCN(S(=O)(=O)c4ccc(Br)s4)CC3)cc12 | -2 | -9 | x | -4 | x | x | x
O=C1CSc2ccc(C(=O)N3CCCC(C(=O)N4CCCN(Cc5ccccc5)CC4)C3)cc2N1 (configuration not stated) | 2 | 0 | x | 2 | x | x | x
O=C(CCNS(=O)(=O)c1ccccc1C(F)(F)F)NCCCSc1ccccc1 | -47 | 9 | 14 | 8.7* | -2 | 14 | 10*
COCCCNC(=O)C[C@H]1C[C@@]2(C(=O)OC)C(=C[C@H](COCc3ccccc3)O[C@@H]2C)N(Cc2ccc(Cl)cc2Cl)C1=O | -5 | 7 | x | 3 | x | x | x
COc1ccc(C(=O)Nc2ccc(S(=O)(=O)N3CCc4ccccc43)cc2)cc1 | -19 | 19 | 25 | 9.2* | 5 | 21* | 15*
CCOc1cc(NS(=O)(=O)c2ccc(OC)cc2)c(OCC)cc1NC(=O)c1ccco1 | -1 | 0 | 23 | -3 | -4 | x | x
Cc1ccc(-n2nnnc2SCC(=O)Nc2ccccc2-c2ccccc2)cc1C | -19 | 10 | 25 | 9.0* | -18 | 26* | 15*
O=C(OCC#CCSc1nnc(-c2cccc3ccccc23)o1)c1sccc1Cl | 0 | -3 | x | -4 | x | x | x
CC(=O)c1cccc(NC(=O)C(C)OC(=O)c2cc(C)oc2C)c1 (configuration not stated) | -5 | -3 | -1 | 6 | 1 | x | x
COC(=O)[C@H](C(C)C)N(CCCc1cn(CC2CCCCC2)nn1)S(=O)(=O)c1ccccc1Br | -21 | 8 | x | 4 | x | x | x
Cc1ccc(C(C(=O)NC2CCCC2)N(Cc2cccs2)C(=O)CNC(=O)c2cccs2)o1 (configuration not stated) | 3 | 13 | 1 | 9.2* | -1 | -5 | 2
